The whole screen tested about 2,100 compounds, of which about 260 (12%) were called active. Roughly 58% stayed inconclusive and do not appear here. The call rests on the fitted dose curve; in most records, active means well fitted cell-killing curve with a large enough effect; inconclusive means small, poorly fitted or top-dose-only effect, or effect the other way; inactive means flat fitted curve, though single readings scatter. The list shows a part of the results. A call without a number means that no potency is given here.
Assay: Viability Counterscreen for Confirmatory qHTS for Inhibitors of ATXN expression; further: nearly all actives have a fitted effect of over 50% in size
Details: HEK-293 ATXN2-luc cells viability, CellTiter-Fluor, 24 h
Description: PI: Daniel Scoles Ph.D. University of Utah School of Medicine, Salt Lake City, Utah MLPCN Grant: NS073009 Spinocerebellar ataxia type 2 (SCA2) is a multisystem neurodegenerative disease caused by a dominantly acting mutation leading to expansion of a polyQ domain in the ataxin-2 protein (ATXN2). SCA2 patients develop progressive ataxia and later lose function in other neuronal systems. Prominent parkinsonian signs develop in some patients. Like many neurodegenerative disorders, no symptomatic or disease-modifying treatments are known. The primary objective of the proposed research is to identify compounds inhibiting ATXN2 expression and to test them for efficacy in SCA2 mouse models. We have developed a cell-based assay paired with an in vivo mouse model using identical luciferase expression constructs. This approach takes advantage of an ATXN2-luciferase transgene, with the luciferase gene flanked by the upstream and downstream portions of the ATXN2 gene. Here we describe a 5-7 dose quantitative high thoroughput screen (qHTS) for compounds lowering ATXN2 expression. We screened the NIH Molecular Libraries Small Molecule Repository (MLSMR) and NCGC's mechanistically annotated (MIPE) and drug repurposing (NPC) collections of compounds for lowering expression of an ATXN2-luciferase reporter in HEK-293 cells. The assay is a multiplexed cell viability assay to ensure target reduction in the absence of cytotoxicity. Secondary qHTS assays included a CMV-luciferase reporter expressed in HEK-293 cells as well as a biochemical assay using recombinant luciferase to detect inhibitors of the reporter enzyme. Compounds that inhibit ATXN2 expression but is not cytotoxic were selected for confirmatory and secondary screens.
PROTOCOL TABLE (as described by Inglese J, Shamu CE and Guy RK. 2007) SEQUENCE No. (e.g., 1, 2, 3, etc.); […] (e.g., Cells, Incubation, Reagent, etc.); VALUE; DESCRIPTION. 1; Cells; 4 uL; white, solid bottom, 1536-well Greiner assay plate. 2; Incubation; 2 hr; 37 degree C in 5% humidified CO2. 3; Compounds; 23 nL; Kalypsis pintool (Wako USA) equipped with a 1536-well pin head. 4; Incubation; 24 hr; 37 degree C in 5% humidified CO2. 5; Reagent; 1 uL; Gly-Phe-7-Amino-4-trifluoromethylcoumarin. 6; Incubation; 30 min; 37 degree C in 5% humidified CO2. 7; Detection; Fluorescence; ViewLux plate reader (PerkinElmer). 8; Reagent; 3 uL; SteadyGlo luciferase solution (Promega). 9; Incubation; 5 min; room temperature. 10; Detection; Luminescence; ViewLux plate reader (PerkinElmer). NOTES (numbers refer to Sequence numbers above) 1. S2 cells expressing ATXN2-luciferase reporter were suspended in phenol-red free DMEM and dispensed in assay plates using a Multidrop Combi dispenser (Thermo Fisher Scientific). Wells containing medium only were plated on each plate, and values were used to normalize (100% inhibition) in the luciferase and CellTiter-Fluor assays. 2. Assay plates were incubated. Evaporation was prevented by covering assay plates with metal lids containing holes to allow gas diffusion. 3. Compounds were added in a dose response manner with the final concentrations of 57, 11.4, 2.28, 0.46, 0.091, 0.018, 0.0037 uM. Vehicle-only plates, with DMSO being pin-transferred to columns 5-48, were inserted uniformly at the beginning and the end of each library to monitor and record any shifts in assay performance. 5. 125 uM Gly-Phe-7-Amino-4-trifluoromethylcoumarin (MP Biomedicals) working concentration was used at a final concentration of 25 uM. 7. To assess cell viability; the assay plates were read using the ViewLux high-throughput CCD imager (PerkinElmer), wherein single end-point fluorescence measurement was acquired (excitation 405/10; emission 540/25 nm). 8. Detection reagent SteadyGlo Luciferase (Promega) was added to the assay plate. 10. Luminescence is then measured on the ViewLux imager equipped with a clear emission filter using a 2 sec exposure. […]
Potency means the concentration at half of the fitted maximal effect.

Row | SMILES | Potency
1 | Cc1cccc(C)c1-n1nnnc1C(c1cc2ccccc2o1)N1CCC(n2c(=O)[nH]c3ccccc32)CC1 (stereo not drawn) | 8.91 µM (active)
2 | CCCCCn1c(NC(=O)c2ccco2)c(C(=O)OCC)c2nc3ccccc3nc21 | 28.2 µM (active)
3 | Cc1c2ccncc2c(C)c2c1[nH]c1ccccc12 | 22.4 µM (active)
4 | C=CCCC[C@@H]1OC(=O)CNC(=O)C([C@@H](C)CC)NC(=O)[C@@H]2CCCN2C(=O)C([C@@H](C)CC)OC(=O)[C@H](Cc2ccccc2)N(C)C(=O)[C@H](C(C)C)NC(=O)C1(C)C (stereo partly drawn) | 3.16 µM (active)
5 | C[C@]12CC[C@H](O)C[C@H]1CC[C@@H]1C2CC[C@]2(C)[C@@H](C3=CC(=O)OC3)[C@@H](O)C[C@]12O (stereo partly drawn) | inactive
6 | CC(=NCCc1c[nH]c2ccccc12)c1c(O)n(Cc2ccccc2)c(=O)[nH]c1=O | inactive
7 | c1ccc2sc(N3CCNCC3)nc2c1 | inactive
8 | COc1ccc(N=Cc2c(O)n(-c3ccc(C)cc3)c(=O)[nH]c2=O)cc1 | inactive
9 | COC1C(O)C(C)OC(OC2C(Oc3cccc4c(O)c5c(=O)oc6ccc(C)c7c(=O)oc(c34)c5c67)OC(C)C(O)C2O)C1O (stereo not drawn) | inactive
10 | NC(Cc1ccc(Cl)cc1)c1csc(Nc2ccccn2)n1 (stereo not drawn) | 25.1 µM (active)
11 | C#CCCC[C@@H]1OC(=O)CNC(=O)C([C@@H](C)CC)NC(=O)[C@@H]2CCCN2C(=O)C([C@@H](C)CC)OC(=O)[C@H](Cc2ccccc2)N(C)C(=O)[C@H](C(C)C)NC(=O)C1(C)C (stereo partly drawn) | 22.4 µM (active)
12 | CSCCC(c1nnnn1-c1c(C)cccc1C)N1CCC2(CC1)C(=O)NCN2c1ccccc1 (stereo not drawn) | 31.6 µM (active)
13 | O=C1NC(=O)N(CCc2ccc(F)cc2)C(=O)/C1=C/C=C/c1ccccc1 | 11.2 µM (active)
14 | O=C(Nc1ccc(OC(=O)N2CCCCC2)cc1)N1CCOCC1 | inactive
15 | O=[N+]([O-])c1oc2ccc3ccccc3c2c1CCO | 28.2 µM (active)
16 | CC(=O)OC1(C)CC(C)C(=O)C(C(O)CC2CC(=O)NC(=O)C2)C1 (stereo not drawn) | inactive
17 | CCCCCn1c(=O)c(C(=O)NCc2ccccn2)c(O)c2ccccc21 | inactive
18 | COC(=O)C(O)(c1ccc(NC(=S)NC(=O)c2ccc(Cl)cc2Cl)c(C)c1)C(F)(F)F (stereo not drawn) | inactive
19 | O=C(NN=Cc1ccc(N(CCCl)CCCl)cc1)c1cc(=O)[nH]c(=O)[nH]1 | inactive

Row | SMILES | Potency
20 | CCC1(OC(=O)CN)C(=O)OCc2c1cc1n(c2=O)Cc2cc3ccccc3nc2-1 (stereo not drawn) | inactive
21 | Cc1ccc(/C=C2\C(=O)NC(=S)N(c3ccccc3F)C2=O)s1 | 8.91 µM (active)
22 | CCn1c(O)c(/C=N/NC(=O)c2ccccc2)c(=O)n(CC)c1=S | inactive
23 | N#Cc1c(Br)n(C2OC(CO)C(O)C2O)c2ncnc(N)c12 (stereo not drawn) | inactive
24 | CCCCCCC(=O)N/N=C/c1c(O)n(CCCC)c(=S)[nH]c1=O | inactive
25 | CCC(C)N1C(=O)/C(=C\c2cnc(N(C)C)nc2)C(=O)NC1=S (stereo not drawn) | inactive
26 | CCOC(=O)c1c(N)n(CCN2CCCCC2)c2nc3ccccc3nc12 | inactive
27 | CCOC(=O)[C@]12Cc3ccsc3[C@H]1N(Cc1ccccc1)C(=O)c1ccccc12 | inactive
28 | CC(C)CCNC(=O)c1c(N)n(Cc2ccc3c(c2)OCO3)c2nc3ccccc3nc12 | inactive
29 | N#Cc1cn(C2OC(CO)C(O)C2O)c2ncnc(N)c12 (stereo not drawn) | inactive
30 | COC(=O)c1nc(-c2ccc3c(n2)C(=O)C(N)=C(OC)C3=O)c(N)c(-c2ccc(OC)c(OC)c2O)c1C | 15.8 µM (active)
31 | Cc1cccc(-n2c(/C=C/c3ccc([N+](=O)[O-])o3)nc3ccccc3c2=O)c1 | 7.08 µM (active)
32 | CC(C)(C)n1nnnc1C(CCc1ccccc1)N1CCC(n2c(=O)[nH]c3ccccc32)CC1 (stereo not drawn) | 22.4 µM (active)
33 | COc1ccc(CCNCc2ccc(F)cc2)cc1OC | inactive
34 | O=c1[nH]c2ccccc2n1C1CCN(C(CCc2ccccc2)c2nnnn2C2CCCC2)CC1 (stereo not drawn) | 22.4 µM (active)
35 | CC[C@@]1(O)C(=O)OCc2c1cc1n(c2=O)Cc2cc3c(NC(=O)CN)cccc3nc2-1 | inactive
36 | COc1cccc2c1C(=O)c1c(O)c3c(c(O)c1C2=O)CC(O)(C(C)=NO)CC3OC1CC(N)C(O)C(C)O1 (stereo not drawn) | 17.8 µM (active)
37 | C1=NCCc2c1[nH]c1ccccc21 | inactive
38 | CN1C2CCC1/C(=C/c1ccccn1)C(=O)/C2=C\c1ccccn1 | 1.26 µM (active)

Source: PubChem BioAssay AID1745850 (National Center for Advancing Translational Sciences (NCATS), 2022)
